Where “and” joins values, the source holds several entries; their conditions need not be identical. Identical values can stand only once. About 2,000 (36%) of roughly 5,500 compounds were called active. About 18% were inconclusive and are not listed. No stated cut-off is given here; in the data, active means normalized growth mostly below about 0.91 (no sharp cut-off); inconclusive means no clear call, values can overlap the other calls; inactive means mostly above about 0.92. This is one part of the list.
Test: chemical genetic growth profiling, strain panel (AID 1159580);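 further: tested at 20 µM; growth read once vehicle control cultures reached saturation at 30 °C; 1 = growth at the plate median or of vehicle wells; lower values mean less growth of the strain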
Details: S. cerevisiae deletion strains, growth OD

Measured: normalized growth

COCCc1ccc(OCC(O)CNC(C)C)cc1 (stereo unspecified)
inactive: locus YAL013W, strain DEP1, active compounds read low 1.01 | locus YAL021C, strain ccr4, active compounds read low 1 | locus YAL026C, strain drs2, active compounds read low 1.01 | locus YAL030W, strain snc1, active compounds read low 0.988 | locus YAL040C, strain CLN3, active compounds read low 0.996 | locus YBL061C, strain skt5, active compounds read low 0.989 | locus YBR009C, strain hhf1, active compounds read low 0.998 | locus YBR021W, strain FUR4, active compounds read low 1.01 | locus YBR023C, strain chs3, active compounds read low 0.987 | locus YBR171W, strain sec66, active compounds read low 0.986 | locus YBR229C, strain ROT2, active compounds read low 1 | locus YBR231C, strain swc5, active compounds read low 1.01 | locus YBR279W, strain paf1, active compounds read low 1.01 | locus YCL011C, strain gbp2, active compounds read low 0.96 | locus YCL016C, strain dcc1, active compounds read low 0.966 | locus YCL029C, strain bik1, active compounds read low 1.03 | locus YCL061C, strain MRC1 (second series), active compounds read low 1 | locus YCL061C, strain MRC1, active compounds read low 0.997 | locus YCL069W, strain vba3, active compounds read low 0.992 | locus YCR088W, strain abp1, active compounds read low 1 | locus YDL005C, strain med2, active compounds read low 1 | locus YDL035C, strain GPR1, active compounds read low 0.997 | locus YDL040C, strain nat1, active compounds read low 1.01 | locus YDL074C, strain BRE1, active compounds read low 1.02 | locus YDL101C, strain DUN1, active compounds read low 1.02 | locus YDL134C, strain PPH21, active compounds read low 1 | locus YDL185W, strain tfp1, active compounds read low 1.01 | locus YDL192W, strain arf1, active compounds read low 1 | locus YDR001C, strain nth1, active compounds read low 0.979 | locus YDR069C, strain doa4, active compounds read low 0.991 | locus YDR101C, strain arx1, active compounds read low 1.01 | locus YDR137W, strain rgp1, active compounds read low 0.942 | locus YDR150W, strain NUM1, active compounds read low 1 and 0.986 | locus YDR159W, strain sac3, active compounds read low 1.02 | locus YDR162C, strain NBP2, active compounds read low 1 | locus YDR195W, strain ref2 0.998 | locus YDR297W, strain sur2, active compounds read low 1.02 | locus YDR318W, strain mcm21, active compounds read low 1.02 | locus YDR334W, strain swr1, active compounds read low 0.942 | locus YDR335W, strain msn5, active compounds read low 0.984 | locus YDR363W, strain ESC2, active compounds read low 1.02 | locus YDR388W, active compounds read low 1.02 | locus YDR392W, strain spt3, active compounds read low 0.944 | locus YDR502C, strain sam2, active compounds read low 0.997 | locus YEL003W, strain gim4, active compounds read low 0.996 | locus YEL037C, strain rad23, active compounds read low 0.989 | locus YEL061C, strain CIN8 (second series), active compounds read low 0.975 | locus YEL061C, strain CIN8, active compounds read low 1.01 | locus YER002W, strain NOP16, active compounds read low 0.993 | locus YER015W, strain faa2, active compounds read low 0.988 | locus YER016W, strain bim1, active compounds read low 0.999 | locus YER110C, active compounds read low 1.01 | locus YER111C, strain swi4, active compounds read low 1 | locus YER155C, strain BEM2 (second series), active compounds read low 1.02 | locus YER155C, strain BEM2, active compounds read low 1 | locus YER167W, strain BCK2, active compounds read low 0.981 | locus YFR010W, strain ubp6, active compounds read low 0.978 | locus YGL078C, strain dbp3, active compounds read low 1.01 | locus YGL086W, strain mad1, active compounds read low 1 | locus YGL167C, strain pmr1, active compounds read low 0.989 | locus YGL173C, strain kem1, active compounds read low 1 | locus YGL227W, strain vid30, active compounds read low 0.988 | locus YGL240W, strain doc1, active compounds read low 1.03 | locus YGL248W, strain PDE1, active compounds read low 1.01 | locus YGL253W, strain hxk2, active compounds read low 0.983 | locus YGR078C, strain PAC10, active compounds read low 1.02 | locus YGR135W, strain pre9, active compounds read low 1.01 | locus YGR229C, strain SMI1, active compounds read low 1.01 and 1.02 | locus YGR252W, strain gcn5, active compounds read low 0.978 | locus YHR013C, strain ard1, active compounds read low 0.956 | locus YHR027C, strain rpn1, active compounds read low 0.971 | locus YHR030C, strain SLT2, active compounds read low 1 and 1.06 | locus YHR079C, strain IRE1 (second series), active compounds read low 1.02 | locus YHR079C, strain IRE1, active compounds read low 1.07 | locus YHR094C, strain hxt1, active compounds read low 1.01 | locus YHR129C, strain ARP1, active compounds read low 1.01 | locus YHR142W, strain chs7, active compounds read low 0.943 | locus YHR200W, strain rpn10, active compounds read low 1.02 | locus YIL066C, strain RNR3, active compounds read low 1.01 | locus YIL073C, strain SPO22, active compounds read low 1.04 | locus YIL125W, strain kgd1, active compounds read low 1.01 | locus YIR030C, strain dcg1, active compounds read low 1.02 | locus YJL092W, strain hpr5, active compounds read low 0.988 | locus YJL095W, strain BCK1 (second series), active compounds read low 0.994 | locus YJL095W, strain BCK1, active compounds read low 1.03 and 1.04 | locus YJL115W, strain asf1, active compounds read low 0.964 | locus YJL129C, strain trk1, active compounds read low 1 | locus YJL134W, strain LCB3, active compounds read low 1 | locus YJL154C, strain vps35, active compounds read low 0.973 | locus YJL164C, strain tpk1, active compounds read low 1.01 | locus YJL166W, strain qcr8, active compounds read low 0.981 | locus YJL168C, strain set2, active compounds read low 1.03 | locus YJL187C, strain SWE1 (second series), active compounds read low 1.03 | locus YJL187C, strain SWE1, active compounds read low 1.04 | locus YJR043C, strain POL32, active compounds read low 1.01 | locus YJR066W, strain TOR1, active compounds read low 1.01

Source: PubChem BioAssay AID1159580 (chemical genetic matrix, 2015)
